Source: PubChem
CYP2C19 act: human CYP2C19 activators, primary screen, biochemical, luminescence. Cytochrome P450 2C19 (Homo sapiens), P33261. recombinant CYP2C19, luciferin-H EGE luminescence; stronger effect = higher value; 0 = fully inhibited enzyme, 1 = untreated enzyme. activation factor at 5 µM. 96,000 tested, under 10 active. AID 1025, 2008;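 active means activation factor of at least 2 at 5 µM in the primary screen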;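 further: 0 = wells with 2.5 mM tranylcypromine and 1 = vehicle-only wells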
Target sequence (P33261 whole entry, looked up): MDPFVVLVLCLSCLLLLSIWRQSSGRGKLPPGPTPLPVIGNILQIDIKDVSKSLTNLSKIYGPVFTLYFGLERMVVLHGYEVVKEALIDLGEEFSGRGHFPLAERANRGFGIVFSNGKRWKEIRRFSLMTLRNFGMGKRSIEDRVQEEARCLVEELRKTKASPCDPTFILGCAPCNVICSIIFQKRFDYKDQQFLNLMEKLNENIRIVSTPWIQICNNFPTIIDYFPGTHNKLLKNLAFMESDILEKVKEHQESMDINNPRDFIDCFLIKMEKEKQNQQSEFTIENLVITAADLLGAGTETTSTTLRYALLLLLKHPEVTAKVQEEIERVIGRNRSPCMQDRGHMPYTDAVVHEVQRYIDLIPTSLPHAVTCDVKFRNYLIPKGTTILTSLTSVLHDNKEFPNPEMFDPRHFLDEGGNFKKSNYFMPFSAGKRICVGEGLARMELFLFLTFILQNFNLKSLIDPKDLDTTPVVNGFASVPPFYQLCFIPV
PostGolgi yeast: phenotypic screen on post-Golgi transport, primary screen. post-Golgi transport phenotypic cell assay. inhibition, % at 10 µM. actives 0.9% (n = 98,000);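 further: yeast cells grown in 1536-well plates; yeast grown about 18 h at 30C before absorbance read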
CYP2C19 inh: blockers of cytochrome P450 2C19 activity – biochemical, luminescence, ADME assay, primary screen. AID 778, 2007. inhibition, % at 5 µM. CYP2C19 Supersomes, luciferin-H EGE luminescence, 30 min. actives 21% (n = 96,000);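 active means CYP2C19 inhibition above a set limit at 5 µM in the primary screen, cut at about 50% in these data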;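 further: plate controls were negative control wells for no effect and 2.5 mM tranylcypromine positive control for full effect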
CYP2C9 act: human CYP2C9 activators, primary screen, biochemical, luminescence; Cytochrome P450 2C9 (Homo sapiens), P11712; recombinant CYP2C9, luciferin-H conversion; stronger effect = higher value; factor 1 = untreated enzyme, 0 = blocked; activation factor at 5 µM; actives 1.4% (n = 96,000);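 active means activation factor of 2 or more for CYP2C9 at a 5 µM dose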;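 further: 0 = sulfaphenazole-blocked wells and 1 = vehicle-only wells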
PostGolgi ctrl: growth inhibition of yeast control strain, primary screen, counter-screen for post-Golgi transport modulator project. efflux-deficient yeast background strain, growth absorbance A615, 16 h. inhibition, % at 10 µM. actives 5% (n = 98,000). AID 738, 2007
CYP2C9 inh: blockers of cytochrome P450 2C9 activity – biochemical, luminescence, ADME assay, primary screen; AID 777, 2007; actives 20% (n = 96,000); CYP2C9 Supersomes, luciferin-H conversion; P11712; inhibition, % at 5 µM;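 active means blocking of liver enzyme CYP2C9 beyond about 50% at 5 µM, limit read from the data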
The depositor's hits bear a star. Compounds with a hit are over-represented: about 32% of the library has one in this group of screens. Unless noted, no stated cut-off is given here; in the data, active means inhibition above about 30%; inactive means the rest.

Screening c1cc2c(cc1CN1CCOCC1)OCO2 returned CYP2C19 act 0.7, PostGolgi yeast -7, CYP2C19 inh 30, CYP2C9 act 0.9, PostGolgi ctrl 15 and CYP2C9 inh 6.
For O=C(Nc1nc(-c2cccs2)c(-c2ccccc2)s1)c1ccco1 the results were CYP2C19 act 0.3, PostGolgi yeast 36*, CYP2C19 inh 66*, CYP2C9 act 0, PostGolgi ctrl 32* and CYP2C9 inh 96*.
CCS(=O)(=O)NCCc1cc2c(OC)ccc(OC)c2[nH]c1=O was read as PostGolgi yeast -5 and PostGolgi ctrl -2.
For Cc1cc(C2C(C#N)=C(N)OC3=C2C(=O)CC(C)(C)C3)c(C)s1 (configuration not stated) the results were CYP2C19 act 0.6, PostGolgi yeast 1, CYP2C19 inh 38, CYP2C9 act 0.7, PostGolgi ctrl 41* and CYP2C9 inh 34.
Screening COc1cc(OC)c(C2C(C#N)=C(N)OC3=C2C(=O)CC(C)(C)C3)cc1OC (configuration not stated) returned CYP2C19 act 0.8, PostGolgi yeast -2, CYP2C19 inh 21, CYP2C9 act 0.8, PostGolgi ctrl 1 and CYP2C9 inh 25.
For COc1ccccc1NC(=O)N(C1CCCC1)C1CCN(C(C)=O)CC1 the results were CYP2C19 act 1.1, PostGolgi yeast -6, CYP2C19 inh -6, CYP2C9 act 1.1, PostGolgi ctrl 14 and CYP2C9 inh -6.
`O=C(CSc1ccc2nnc(-c3ccc(Cl)cc3)n2n1)N1CCc2ccccc21` gave CYP2C19 act 1.1, PostGolgi yeast -9, CYP2C19 inh -13, CYP2C9 act 0.1, PostGolgi ctrl -2 and CYP2C9 inh 85*.
Cc1cc(C)c(OCCCCNCc2ccccc2)c(Cl)c1 was read as CYP2C19 act 0.6, PostGolgi yeast 1, CYP2C19 inh 43, CYP2C9 act 0.8, PostGolgi ctrl 9 and CYP2C9 inh 22.
O=C(c1ccc(Cl)c(S(=O)(=O)Nc2ccc(F)cc2)c1)N1CCN(c2ccccn2)CC1 was read as CYP2C19 act 0.3, PostGolgi yeast -10, CYP2C19 inh 67*, CYP2C9 act 0.3, PostGolgi ctrl 23 and CYP2C9 inh 70*.
`O=c1[nH]c(CSc2nnc(COc3ccccc3)n2-c2ccccc2)nc2ccccc12` gave CYP2C19 act 0.1, PostGolgi yeast -3, CYP2C19 inh 85*, CYP2C9 act 0.1, PostGolgi ctrl 25 and CYP2C9 inh 90*.
Cc1ccc(OCC(O)CN2CCN(c3ccccc3)CC2)cc1 (configuration not stated) was read as CYP2C19 act 1, PostGolgi yeast 0, CYP2C19 inh -2, CYP2C9 act 1.2, PostGolgi ctrl 21 and CYP2C9 inh -20.
Screening CCC(C)NC(=O)C1CCN(S(=O)(=O)c2cccc3cccnc23)CC1 (configuration not stated) returned CYP2C19 act 0.7, PostGolgi yeast 1, CYP2C19 inh 29, CYP2C9 act 3.2*, PostGolgi ctrl -3 and CYP2C9 inh -217.
`CCCCSc1nc(C)[nH]c1[N+](=O)[O-]` gave CYP2C19 act 0.9, PostGolgi yeast -6, CYP2C19 inh 14, CYP2C9 act 1.2, PostGolgi ctrl 2 and CYP2C9 inh -20.
Screening Cc1ccc(CNC(=O)c2ccc([N+](=O)[O-])o2)cc1 returned CYP2C19 act 0.8, PostGolgi yeast 0, CYP2C19 inh 15, CYP2C9 act 0.9, PostGolgi ctrl 14 and CYP2C9 inh 6.
Screening Cc1cccc(N2CCN(CCNC(=O)c3cc4c(s3)CS(=O)(=O)C4)CC2)c1C returned CYP2C19 act 0.5, PostGolgi yeast 16, CYP2C19 inh 48, CYP2C9 act 0.5, PostGolgi ctrl -13 and CYP2C9 inh 53*.
Screening O=S(=O)(NCC1CCCO1)c1ccc(Cl)c(C(F)(F)F)c1 (configuration not stated) returned CYP2C19 act 0.3, PostGolgi yeast 9, CYP2C19 inh 66*, CYP2C9 act 3.9*, PostGolgi ctrl 10 and CYP2C9 inh -290.
Screening O=C1/C(=C/c2cccc(F)c2)CSc2sccc21 returned CYP2C19 act 0.7, PostGolgi yeast 0, CYP2C19 inh 26, CYP2C9 act 0.5, PostGolgi ctrl 10 and CYP2C9 inh 54*.
`COc1cc(S(=O)(=O)NCc2cccnc2)c(OC)cc1Br` gave CYP2C19 act 0.9, PostGolgi yeast -1, CYP2C19 inh 14, CYP2C9 act 0.9, PostGolgi ctrl 3 and CYP2C9 inh 12.
`CCC(Sc1nc2n[nH]c(C)c2c(=N)n1-c1ccc(C)c(Cl)c1)C(=O)N1CCOCC1` (configuration not stated) gave CYP2C19 act 1, PostGolgi yeast -1, CYP2C19 inh -1, CYP2C9 act 0.5, PostGolgi ctrl -5 and CYP2C9 inh 46.
O=C(OCCCCN1C(=O)c2ccccc2C1=O)c1ccc(S(=O)(=O)N2CCCC2)cc1 was read as CYP2C19 act 1, PostGolgi yeast 4, CYP2C19 inh -3, CYP2C9 act 0.8, PostGolgi ctrl 12 and CYP2C9 inh 16.
`CCCn1nnnc1SCC(=O)N(C(C)C)C(C)C` gave CYP2C19 act 0.3, PostGolgi yeast -1, CYP2C19 inh 72*, CYP2C9 act 1, PostGolgi ctrl -3 and CYP2C9 inh -1.
NS(=O)(=O)c1ccc(NC(=O)CSc2nnc(COc3ccccc3Cl)n2C2CC2)cc1 was read as CYP2C19 act 1, PostGolgi yeast 5, CYP2C19 inh -3, CYP2C9 act 1, PostGolgi ctrl -4 and CYP2C9 inh 4.
For O=C(CCCN1C(=O)c2cccnc2C1=O)N1CC(=O)N(CCc2ccccc2)C(=O)C1 the results were CYP2C19 act 0.8, PostGolgi yeast 7, CYP2C19 inh 24, CYP2C9 act 0.9, PostGolgi ctrl -1 and CYP2C9 inh 13.
Screening Cc1ccc2[nH]c(=O)c(CNC(C)C)cc2c1 returned CYP2C19 act 1.1, PostGolgi yeast -2, CYP2C19 inh -10, CYP2C9 act 1, PostGolgi ctrl 9 and CYP2C9 inh -4.
Screening Cc1n[nH]c(C)c1CCc1nc2c3ccccc3nc(SCC(=O)Nc3ccccc3F)n2n1 returned CYP2C19 act 0.4, PostGolgi yeast 10, CYP2C19 inh 64*, CYP2C9 act 0.1, PostGolgi ctrl 9 and CYP2C9 inh 95*.
`CCCn1nnnc1NC(=O)CSc1ccc(Cl)cc1` gave CYP2C19 act 0.2, PostGolgi yeast 1, CYP2C19 inh 82*, CYP2C9 act 0.3, PostGolgi ctrl 3 and CYP2C9 inh 66*.
Cc1cc(C)nc(-n2nc(C)c(Sc3ccc(F)cc3)c2N)n1 was read as CYP2C19 act 0.2, PostGolgi yeast 2, CYP2C19 inh 79*, CYP2C9 act 0.3, PostGolgi ctrl 51* and CYP2C9 inh 66*.
